# Assay results from PubChem BioAssay (NCATS).
# Results filed as inconclusive are left out. Entries that show only a call come without a potency. Values without a mark were called inactive. Active and inactive are the calls of the source. Calls follow the shape of the dose curve; as a rule, active = well fitted cell-killing curve with a large enough effect; inconclusive = small, poorly fitted or top-dose-only effect, or effect the other way; inactive = flat fitted curve, though single readings scatter.
# Tests used:
# Experiment in all cases: Primary qHTS to identify gynecologic anti-cancer compounds using libraries of approved drugs and bioactive compounds (AID 1345084); also: nearly all actives have a fitted effect of over 55% in size
# Details in all cases: Gynecologic cancer cell panel viability, ATPlite luminescence, 48 h; series mostly up to 57.5 µM
# JEG-3 = test system: JEG-3
# Procedure, shortened: (§1)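 48 h compound exposure at 37 C, 5% CO2; five-point qHTS. ATPlite luminescence readout of cell ATP.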
# OV90 = test system: OV90
# Procedure, shortened: as §1
# PA-1 = test system: PA-1
# Procedure, shortened: as §1
# SKOV3 = test system: SKOV3
# Procedure, shortened: as §1
# Tov-21-G = test system: Tov-21-G
# Procedure, shortened: as §1
# Tov112D = test system: Tov112D
# Procedure, shortened: as §1
# Potency is read from the fitted curve at half-maximal effect.
structure (smiles),measurement,setting,value
O=C(/C=C/c1ccc(O)cc1)OCC1=C[C@@H](O)[C@@H]2C=CO[C@@H](O[C@@H]3O[C@H](CO)[C@@H](O)[C@H](O)[C@H]3O)[C@H]12,Potency,JEG-3,inactive
same,Potency,OV90,inactive
same,Potency,PA-1,inactive
same,Potency,SKOV3,inactive
same,Potency,Tov-21-G,inactive
same,Potency,Tov112D,inactive
C=C1CC2C3(C)C(OC(C)=O)CC(=O)OC(C)(C)C3C(O)C(OC(C)=O)C2(C)C2C(=O)OC(C)C(=O)C12C (stereo not given),Potency,JEG-3,inactive
same,Potency,OV90,inactive
same,Potency,PA-1,inactive
same,Potency,SKOV3,inactive
same,Potency,Tov-21-G,inactive
same,Potency,Tov112D,inactive
COc1cc([C@H]2OC[C@@H]3[C@@H](c4ccc(O[C@@H]5O[C@H](CO)[C@@H](O)[C@H](O)[C@H]5O)c(OC)c4)OC[C@]23O)ccc1O,Potency,JEG-3,inactive
same,Potency,OV90,inactive
same,Potency,PA-1,inactive
same,Potency,SKOV3,inactive
same,Potency,Tov-21-G,inactive
same,Potency,Tov112D,inactive
COc1cc(/C=C/C(=O)OC2[C@H](O)CC(O)(C(=O)O)C[C@H]2O)ccc1O (stereo not given in full),Potency,JEG-3,inactive
same,Potency,OV90,inactive
same,Potency,PA-1,inactive
same,Potency,SKOV3,inactive
same,Potency,Tov-21-G,inactive
same,Potency,Tov112D,inactive
C[C@@H]1O[C@@H](O[C@H]2[C@H](O[C@H]3[C@H](O[C@H]4CC[C@@]5(CO)C(CC[C@]6(C)C5CC=C5C7CC(C)(C)C[C@@H](O)[C@]7(C)CC[C@]56C)C4(C)C)O[C@H](C(=O)O)[C@@H](O)[C@@H]3O)OC[C@@H](O)[C@@H]2O)[C@H](O)[C@H](O)[C@H]1O (stereo not given in full),"activity change, negative = cytotoxicity",JEG-3,-1.11% [at 11.6 µM]
same,"activity change, negative = cytotoxicity",OV90,-1.83% [at 11.6 µM]
same,"activity change, negative = cytotoxicity",PA-1,6.18% [at 11.6 µM]
same,"activity change, negative = cytotoxicity",SKOV3,0.621% [at 11.6 µM]
same,"activity change, negative = cytotoxicity",Tov-21-G,0.307% [at 11.6 µM]
same,"activity change, negative = cytotoxicity",Tov112D,-0.127% [at 11.6 µM]
C(#Cc1cccc(CN2CCOCC2)c1)CCN1CCCCC1,Potency,JEG-3,inactive
same,Potency,OV90,inactive
same,Potency,PA-1,inactive
same,Potency,SKOV3,inactive
same,Potency,Tov-21-G,inactive
same,Potency,Tov112D,inactive
CCC(=O)N[C@@H]1Cc2ccccc2[C@H](c2ccccc2)C1,Potency,JEG-3,inactive
same,Potency,OV90,inactive
same,Potency,PA-1,inactive
same,Potency,SKOV3,inactive
same,Potency,Tov-21-G,inactive
same,Potency,Tov112D,inactive
CCc1nc(C(N)=O)c(Nc2ccc(N3CCC(N4CCN(C)CC4)CC3)c(OC)c2)nc1NC1CCOCC1,Potency,JEG-3,inactive
same,Potency,OV90,inactive
same,Potency,PA-1,2240 nM (active)
same,Potency,SKOV3,1120 nM (active)
CCC(NC(=O)CC(NC(=O)C(CO)NC(=O)C(CC)NC(=O)c1ccc[nH]1)c1ccccc1)C(=O)O (stereo not given),Potency,JEG-3,inactive
same,Potency,OV90,inactive
same,Potency,PA-1,inactive
same,Potency,SKOV3,inactive
same,Potency,Tov-21-G,inactive
same,Potency,Tov112D,inactive
C/C=C(\C)C(=O)O[C@H]1[C@H](O)[C@]2(COC(C)=O)[C@H](O)C[C@]3(C)C(=CCC4[C@@]5(C)CC[C@H](O[C@@H]6O[C@H](C(=O)O)[C@@H](O[C@@H]7O[C@H](CO)[C@@H](O)[C@H](O)[C@H]7O)[C@H](O)[C@H]6O[C@@H]6O[C@H](CO)[C@@H](O)[C@H](O)[C@H]6O)[C@](C)(CO)C5CC[C@]43C)[C@@H]2CC1(C)C (stereo not given in full),"activity change, negative = cytotoxicity",JEG-3,-4.88% [at 11.6 µM]
same,"activity change, negative = cytotoxicity",OV90,-1.43% [at 11.6 µM]
same,"activity change, negative = cytotoxicity",PA-1,25.1% [at 11.6 µM]
same,"activity change, negative = cytotoxicity",SKOV3,20.3% [at 11.6 µM]
same,"activity change, negative = cytotoxicity",Tov-21-G,0.503% [at 11.6 µM]
same,"activity change, negative = cytotoxicity",Tov112D,7.17% [at 11.6 µM]
C[C@@H]1O[C@@H](O[C@H]2[C@H](O[C@H]3[C@H](O[C@H]4CC[C@@]5(C)C(CC[C@]6(C)C5CC=C5[C@@H]7CC(C)(C(=O)O)C[C@@H](O)[C@]7(C)CC[C@]56C)[C@@]4(C)CO)O[C@H](C(=O)O)[C@@H](O)[C@@H]3O)O[C@H](CO)[C@H](O)[C@@H]2O)[C@H](O)[C@H](O)[C@H]1O (stereo not given in full),"activity change, negative = cytotoxicity",JEG-3,-9.71% [at 11.6 µM]
same,"activity change, negative = cytotoxicity",OV90,0.848% [at 11.6 µM]
same,"activity change, negative = cytotoxicity",PA-1,3.43% [at 11.6 µM]
same,"activity change, negative = cytotoxicity",SKOV3,5.26% [at 11.6 µM]
same,"activity change, negative = cytotoxicity",Tov-21-G,6.81% [at 11.6 µM]
same,"activity change, negative = cytotoxicity",Tov112D,9.62% [at 11.6 µM]
C=C1CC[C@@H]2[C@](C)(CO[C@@H]3O[C@H](CO)[C@@H](O)[C@H](O)[C@H]3O)CCC[C@@]2(C)[C@@H]1CCC1=CCOC1=O,Potency,JEG-3,inactive
same,Potency,OV90,inactive
same,Potency,PA-1,inactive
same,Potency,SKOV3,inactive
same,Potency,Tov-21-G,inactive
same,Potency,Tov112D,inactive
CC1(C)CC2C(O)C3=C(CC(C)(O)C2C1)C(=O)OC3O (stereo not given),Potency,JEG-3,inactive
same,Potency,OV90,inactive
same,Potency,PA-1,inactive
same,Potency,SKOV3,inactive
same,Potency,Tov-21-G,inactive
same,Potency,Tov112D,inactive
C=C1CCC2C(C)(COC3OC(COC(=O)CC(=O)O)C(O)C(O)C3O)CCCC2(C)C1CCC1=CCOC1=O (stereo not given),Potency,JEG-3,inactive
same,Potency,OV90,inactive
same,Potency,PA-1,inactive
same,Potency,SKOV3,inactive
same,Potency,Tov-21-G,inactive
same,Potency,Tov112D,inactive
C=C1C[C@]23C[C@H]1CC[C@H]2[C@]1(C)CCC[C@@]2(CO)C(=O)O[C@H]([C@H]21)[C@@H]3O,Potency,JEG-3,inactive
same,Potency,OV90,inactive
same,Potency,PA-1,inactive
same,Potency,SKOV3,inactive
same,Potency,Tov-21-G,inactive
same,Potency,Tov112D,inactive
CC(C)(OC1OC(CO)C(O)C(O)C1O)C1CCC(O)(CO)C2CC(O)C(C)(O)C2C1 (stereo not given),Potency,JEG-3,inactive
same,Potency,OV90,inactive
same,Potency,PA-1,inactive
same,Potency,SKOV3,inactive
same,Potency,Tov-21-G,inactive
same,Potency,Tov112D,inactive
CC1(C)CC[C@]2(C(=O)O[C@@H]3O[C@H](CO)[C@@H](O)[C@H](O)[C@H]3O)CC[C@]3(C)C(=CCC4[C@@]5(C)C[C@@H](O)[C@H](O)[C@@](C)(CO)C5CC[C@]43C)C2C1 (stereo not given in full),Potency,JEG-3,inactive
same,Potency,OV90,inactive
same,Potency,PA-1,inactive
same,Potency,SKOV3,inactive
same,Potency,Tov-21-G,inactive
same,Potency,Tov112D,inactive
CCC(C)(O)C(O)C(=O)OCc1ccc(O[C@@H]2O[C@H](CO)[C@@H](O)[C@H](O)[C@H]2O)c(OC)c1 (stereo not given in full),Potency,JEG-3,inactive
same,Potency,OV90,inactive
same,Potency,PA-1,inactive
same,Potency,SKOV3,inactive
same,Potency,Tov-21-G,inactive
same,Potency,Tov112D,inactive
Nc1ccn([C@@H]2C(F)=C(CO)[C@@H](O)[C@H]2O)c(=O)n1,Potency,JEG-3,inactive
same,Potency,OV90,inactive
same,Potency,PA-1,2240 nM (active)
CC(C)=CCCC1(C)Oc2cc3c(c4c2C2C(O4)C(C)(O)CCC21)CN(C(CCC(=O)O)C(=O)O)C3=O (stereo not given),Potency,JEG-3,inactive
same,Potency,OV90,inactive
same,Potency,PA-1,inactive
same,Potency,SKOV3,inactive
same,Potency,Tov-21-G,inactive
same,Potency,Tov112D,inactive
